# In the OligoGym collection:
# Tests used:
# Assay in all cases: pooled miR-30 sensor sort-seq; sequence = guide strand
# Details in all cases: shRNA
# IL5 = target: IL5
# IL32 = target: IL32
# IL16 = target: IL16
# IL18RAP = target: IL18RAP
# IMMP2L = target: IMMP2L
# ILDR2 = target: ILDR2
# IL7 = target: IL7
# INF2 = target: INF2
# IPO9 = target: IPO9
# ITFG1 = target: ITFG1
# ITGAM = target: ITGAM
# ITGA2 = target: ITGA2
# ITFG2 = target: ITFG2
# Also: reference of the scale not given here.
sequence,measurement,setting,value
TTGAATAGTCTTTCCACAGTAC,sensor-assay potency score (higher = more potent),IL5,0.569
TTTTTCAAGTAGAGGAGTGAGC,sensor-assay potency score (higher = more potent),IL32,-0.743
TTGCGGGATCCTCAACATCCGG,sensor-assay potency score (higher = more potent),IL32,-1.68
TGATTCACCATTGAGCTCCAGA,sensor-assay potency score (higher = more potent),IL16,-0.0119
ATAAACTTCATCCACTACGATT,sensor-assay potency score (higher = more potent),IL18RAP,-1.45
TATTTTCTGATTCTGCTCGGAC,sensor-assay potency score (higher = more potent),IL18RAP,-0.239
TTGCACAGTTTGACTCTCCAGT,sensor-assay potency score (higher = more potent),IL5,-0.479
TTAACTTCTAAAATCATCTTGA,sensor-assay potency score (higher = more potent),IL18RAP,1
TTTCAGTGTTTGATCATCCAAG,sensor-assay potency score (higher = more potent),IL18RAP,-0.42
TTGTAGTTCAAAGATACTGGGT,sensor-assay potency score (higher = more potent),IL18RAP,-0.0545
TACAGGAACAGGAATCCTCAGA,sensor-assay potency score (higher = more potent),IL5,-0.449
TTTGAAGTCGTCCTCCAGCTCT,sensor-assay potency score (higher = more potent),IL32,-0.749
ATAAAATCTTTCTATGGCCTGG,sensor-assay potency score (higher = more potent),IL32,-0.133
TTACTCTCCGTCTTTCTTCTCC,sensor-assay potency score (higher = more potent),IL5,0.308
TGAAGTCGTCCTCCAGCTCTGC,sensor-assay potency score (higher = more potent),IL32,-1.04
TTTGACTCTCCAGTGTGCCTAT,sensor-assay potency score (higher = more potent),IL5,-0.108
TAAAATCTTTCTATGGCCTGGT,sensor-assay potency score (higher = more potent),IL32,0.537
TACACCAAGAAACTCTTGCAGG,sensor-assay potency score (higher = more potent),IL5,-0.92
TCTCACTTGAACAACAGCTCTG,sensor-assay potency score (higher = more potent),IL18RAP,0.299
TTTATCATAAAATCTTTCTATG,sensor-assay potency score (higher = more potent),IL32,-1.15
TAGGACTTGTCACAAAAGCTCT,sensor-assay potency score (higher = more potent),IL32,-1.15
TTTGAATTTCCTATCAGCCTGA,sensor-assay potency score (higher = more potent),IL18RAP,0.608
TTTTGAATAGTCTTTCCACAGT,sensor-assay potency score (higher = more potent),IL5,-0.99
TTTTATCATAAAATCTTTCTAT,sensor-assay potency score (higher = more potent),IL32,-0.484
TCATCTTGACACAACAGGCTAC,sensor-assay potency score (higher = more potent),IL18RAP,0.09
TTCTTCAGTGCACAGTTGGTGA,sensor-assay potency score (higher = more potent),IL5,-1.09
TGCGGGATCCTCAACATCCGGG,sensor-assay potency score (higher = more potent),IL32,-0.63
TAGGACTGGAAAGAGGACATGA,sensor-assay potency score (higher = more potent),IL32,0.275
TTGTTTTCTAAAACATCAGGAA,sensor-assay potency score (higher = more potent),IL18RAP,-0.521
TTGGACATCAGATAGGTCGTTA,sensor-assay potency score (higher = more potent),IL18RAP,0.111
TAGATCAGGAACACTGCTGGGC,sensor-assay potency score (higher = more potent),IL16,0.521
TATTTCTTTATTAAGGACAAGT,sensor-assay potency score (higher = more potent),IL5,-0.457
TTGATGTATCTTTTCACCCACC,sensor-assay potency score (higher = more potent),IMMP2L,-0.733
TCTGCATCATGAACAATCGTGA,sensor-assay potency score (higher = more potent),ILDR2,-0.116
TATTATTGCAACTGATACCTTA,sensor-assay potency score (higher = more potent),IL7,-0.0538
TTGAAGCTACTACTCGAACAGT,sensor-assay potency score (higher = more potent),ILDR2,-0.815
AATGATACAATGTCACCACGGT,sensor-assay potency score (higher = more potent),IMMP2L,0.432
TTCTAGTAATACAATATGCATT,sensor-assay potency score (higher = more potent),IL7,-1.23
TCTACTCTTGCCACACAGGCGA,sensor-assay potency score (higher = more potent),IMMP2L,-0.683
TCAAAATTCCTCACTTTCCAGT,sensor-assay potency score (higher = more potent),IMMP2L,-0.183
TAATACAGTAATAGAGTCCGCT,sensor-assay potency score (higher = more potent),ILDR2,0.505
TTGTTTGTATTCATCTTCTAGT,sensor-assay potency score (higher = more potent),IL7,-0.373
TAGGACTTGAACTTCCACTGCA,sensor-assay potency score (higher = more potent),ILDR2,0.867
TGAACAATCGTGATCTCTCTGC,sensor-assay potency score (higher = more potent),ILDR2,-0.125
TAAATATTTCTCGCACAGCATC,sensor-assay potency score (higher = more potent),IMMP2L,-1.39
TAGCATCACAGATATGTCTTTT,sensor-assay potency score (higher = more potent),IL7,-0.445
TTCAAGAGCAATCACTCTCTTA,sensor-assay potency score (higher = more potent),IMMP2L,-0.135
TTCCTTATTAGCATCACAGATA,sensor-assay potency score (higher = more potent),IL7,-0.731
TACTACTCGAACAGTCCTCCTG,sensor-assay potency score (higher = more potent),ILDR2,0.188
TACAGTAATAGAGTCCGCTGTC,sensor-assay potency score (higher = more potent),ILDR2,0.133
TATCACAATCAGATGATGCTAC,sensor-assay potency score (higher = more potent),IL7,0.423
TAAAGATTTATTTTCTTCCAAA,sensor-assay potency score (higher = more potent),IL7,-1.11
TGAACTTCCACTGCACAACTGC,sensor-assay potency score (higher = more potent),ILDR2,-0.265
TTCAAAAGCACCACATCAGATG,sensor-assay potency score (higher = more potent),IMMP2L,-0.957
TTATATCTGCCTCTCATCCTTC,sensor-assay potency score (higher = more potent),ILDR2,-0.505
TTGTAATAGTCTCTTTAGGAAA,sensor-assay potency score (higher = more potent),IL7,-1.6
TATGGTTCTGACAATATCTCCT,sensor-assay potency score (higher = more potent),IMMP2L,0.439
TTCAAAGAAGGCTGCATCGATG,sensor-assay potency score (higher = more potent),IMMP2L,-1.29
TATCTCTTGTAATAGTCTCTTT,sensor-assay potency score (higher = more potent),IL7,-0.557
TAGTACAGGACCTTCATGGAGT,sensor-assay potency score (higher = more potent),ILDR2,0.283
TCTTAATGATCTTCTGTTCTGG,sensor-assay potency score (higher = more potent),IMMP2L,0.00439
TTTCAGGATGCTCTCACTCTGG,sensor-assay potency score (higher = more potent),INF2,-0.623
TTGTCGGGCACTGTGACCTGAA,sensor-assay potency score (higher = more potent),ILDR2,-0.304
ATCGATGCTCCTTCTACTCTTG,sensor-assay potency score (higher = more potent),IMMP2L,-0.658
TAATGATCTTCTGTTCTGGGTT,sensor-assay potency score (higher = more potent),IMMP2L,-0.0559
TTGCATTTTGATTAAACCTTGC,sensor-assay potency score (higher = more potent),INF2,-0.249
TCAGTGGTTAGGACATCGCTGG,sensor-assay potency score (higher = more potent),INF2,-0.678
TTCTCTTGCTGAGAGATTGGGC,sensor-assay potency score (higher = more potent),ILDR2,-0.528
TTGAGGTTCAGGCTCTTCTTGG,sensor-assay potency score (higher = more potent),INF2,-1.01
TTTTCTTCCAAACTCTTTGTTG,sensor-assay potency score (higher = more potent),IL7,-0.54
TAGGAAACACAAGTCATTCAGT,sensor-assay potency score (higher = more potent),IL7,0.00202
TGTTGTAGCATCAAGGCCGGGC,sensor-assay potency score (higher = more potent),INF2,-0.171
TAATCTGTTCTTCAGCAGCCGC,sensor-assay potency score (higher = more potent),IPO9,-1.2
TAATGTTTGATTTTGTCCCCAG,sensor-assay potency score (higher = more potent),ITFG1,-0.0623
TTTATCTTCACAGCCTGGCAGT,sensor-assay potency score (higher = more potent),ITFG1,-0.637
TTAAACAAGATCTCAGCTGTGC,sensor-assay potency score (higher = more potent),ITGAM,0.114
TTGATGTACCAGTCAAACGAGA,sensor-assay potency score (higher = more potent),ITGAM,-0.909
TTCGTATAGATTTTTCTCCAGA,sensor-assay potency score (higher = more potent),ITFG1,-0.843
TACTTCTGTCCCATCAACCGGC,sensor-assay potency score (higher = more potent),ITGA2,0.167
TTACACTCAAATACATTCCTTG,sensor-assay potency score (higher = more potent),ITGAM,0.424
TTAACGTATCGTTATCAACGTC,sensor-assay potency score (higher = more potent),ITFG2,-0.293
TTTTTCTCTATCATCTGCTTTC,sensor-assay potency score (higher = more potent),ITFG1,-0.602
TAGGTCTGAACTTTGCACTGAA,sensor-assay potency score (higher = more potent),ITGA2,-0.0543
TATCAATGCACTGTGATTCTTG,sensor-assay potency score (higher = more potent),ITFG1,0.396
